# Results published in the supplement of paper PMC13380429.
# Test system: Vero E6 infected with SARS-CoV-2
# Assay: SARS-CoV-2 infection rate relative to infected DMSO; higher = more infection, active = 60 or less
# Conditions: 24 h
row,SMILES,SARS-CoV-2 infection rate
1,Nc1ccc(C(=O)Oc2ccccc2)c(O)c1 [phenyl-aminosalicylate] (10 µM),104% (inactive)
2,c1ccc(C(NCc2cccnc2)(c2ccccc2)c2ccccc2)cc1 (10 µM),104% (inactive)
3,Nc1cc2c3ccccc3ccc2c2ccccc12 [6-aminochrysene] (10 µM),101% (inactive)
4,C/C(=C\C(N)C(=O)O)CP(=O)(O)O (stereo unspecified) (10 µM),110% (inactive)
5,O=C(O)[C@H](O)[C@@H](O)[C@H](O[C@@H]1O[C@H](CO)[C@H](O)[C@H](O)[C@H]1O)[C@H](O)CO [maltobionic-acid] (10 µM),92.5% (inactive)
6,COc1ccc(OC)c(CN(C(C)=O)c2cc(F)ccc2Oc2ccccc2)c1 (10 µM),95% (inactive)
7,CCCc1c(OCC(O)COc2ccc3c(=O)cc(C(=O)O)oc3c2CCC)ccc(C(C)=O)c1O (stereo unspecified) (10 µM),99.5% (inactive)
8,CC(=O)O[C@H]1C(=O)[C@@]2(C)[C@H]([C@H](OC(=O)c3ccccc3)[C@]3(O)C[C@H](OC(=O)[C@H](O)[C@@H](NC(=O)c4ccccc4)c4ccccc4)C(C)=C1C3(C)C)[C@]1(OC(C)=O)CO[C@@H]1C[C@@H]2O [paclitaxel] (10 µM),108% (inactive)
9,COc1cccc(OCCCN)c1-c1cc(Nc2cnc(C#N)cn2)n[nH]1 (10 µM),103% (inactive)
10,CN1CCOC(c2ccccc2)c2ccccc2C1 (stereo unspecified) [nefopam] (10 µM),108% (inactive)
11,COc1cc2cc(c1Cl)N(C)C(=O)C[C@H](OC(=O)C(C)C)[C@]1(C)O[C@@H]1[C@H](C)[C@@H]1C[C@@](O)(NC(=O)O1)[C@H](OC)/C=C/C=C(\C)C2 [ansamitocin-p-3] (0.833333 µM),114% (inactive)
